Measured values: PubChem BioAssay AID1347074 (Center for Chemical Genomics, University of Michigan, 2019)
Screen size: about 47,000 compounds; about 2,800 (6%) were called active. This is one part of a sample in which actives are shown more often than they occur. No stated cut-off is given here; in the data, active means z-score above about 3 (passing the limit was not always enough); inactive means the rest.

Target: Endoribonuclease Dicer (Homo sapiens) (UniProt Q9UPY3)
Assay: Dicer cleavage of pre-miR-21 blockers – biochemical, cat-ELCCA, chemiluminescence, primary screen (AID 1347074);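 further: plate controls were vehicle for no effect and no enzyme for full effect; higher signal means more uncleaved substrate so more Dicer inhibition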
Settings: cat-ELCCA pre-miR-21 Dicer processing, at 25 µM, hits give high values

Endoribonuclease Dicer (Homo sapiens), sequence (Q9UPY3 whole entry, looked up): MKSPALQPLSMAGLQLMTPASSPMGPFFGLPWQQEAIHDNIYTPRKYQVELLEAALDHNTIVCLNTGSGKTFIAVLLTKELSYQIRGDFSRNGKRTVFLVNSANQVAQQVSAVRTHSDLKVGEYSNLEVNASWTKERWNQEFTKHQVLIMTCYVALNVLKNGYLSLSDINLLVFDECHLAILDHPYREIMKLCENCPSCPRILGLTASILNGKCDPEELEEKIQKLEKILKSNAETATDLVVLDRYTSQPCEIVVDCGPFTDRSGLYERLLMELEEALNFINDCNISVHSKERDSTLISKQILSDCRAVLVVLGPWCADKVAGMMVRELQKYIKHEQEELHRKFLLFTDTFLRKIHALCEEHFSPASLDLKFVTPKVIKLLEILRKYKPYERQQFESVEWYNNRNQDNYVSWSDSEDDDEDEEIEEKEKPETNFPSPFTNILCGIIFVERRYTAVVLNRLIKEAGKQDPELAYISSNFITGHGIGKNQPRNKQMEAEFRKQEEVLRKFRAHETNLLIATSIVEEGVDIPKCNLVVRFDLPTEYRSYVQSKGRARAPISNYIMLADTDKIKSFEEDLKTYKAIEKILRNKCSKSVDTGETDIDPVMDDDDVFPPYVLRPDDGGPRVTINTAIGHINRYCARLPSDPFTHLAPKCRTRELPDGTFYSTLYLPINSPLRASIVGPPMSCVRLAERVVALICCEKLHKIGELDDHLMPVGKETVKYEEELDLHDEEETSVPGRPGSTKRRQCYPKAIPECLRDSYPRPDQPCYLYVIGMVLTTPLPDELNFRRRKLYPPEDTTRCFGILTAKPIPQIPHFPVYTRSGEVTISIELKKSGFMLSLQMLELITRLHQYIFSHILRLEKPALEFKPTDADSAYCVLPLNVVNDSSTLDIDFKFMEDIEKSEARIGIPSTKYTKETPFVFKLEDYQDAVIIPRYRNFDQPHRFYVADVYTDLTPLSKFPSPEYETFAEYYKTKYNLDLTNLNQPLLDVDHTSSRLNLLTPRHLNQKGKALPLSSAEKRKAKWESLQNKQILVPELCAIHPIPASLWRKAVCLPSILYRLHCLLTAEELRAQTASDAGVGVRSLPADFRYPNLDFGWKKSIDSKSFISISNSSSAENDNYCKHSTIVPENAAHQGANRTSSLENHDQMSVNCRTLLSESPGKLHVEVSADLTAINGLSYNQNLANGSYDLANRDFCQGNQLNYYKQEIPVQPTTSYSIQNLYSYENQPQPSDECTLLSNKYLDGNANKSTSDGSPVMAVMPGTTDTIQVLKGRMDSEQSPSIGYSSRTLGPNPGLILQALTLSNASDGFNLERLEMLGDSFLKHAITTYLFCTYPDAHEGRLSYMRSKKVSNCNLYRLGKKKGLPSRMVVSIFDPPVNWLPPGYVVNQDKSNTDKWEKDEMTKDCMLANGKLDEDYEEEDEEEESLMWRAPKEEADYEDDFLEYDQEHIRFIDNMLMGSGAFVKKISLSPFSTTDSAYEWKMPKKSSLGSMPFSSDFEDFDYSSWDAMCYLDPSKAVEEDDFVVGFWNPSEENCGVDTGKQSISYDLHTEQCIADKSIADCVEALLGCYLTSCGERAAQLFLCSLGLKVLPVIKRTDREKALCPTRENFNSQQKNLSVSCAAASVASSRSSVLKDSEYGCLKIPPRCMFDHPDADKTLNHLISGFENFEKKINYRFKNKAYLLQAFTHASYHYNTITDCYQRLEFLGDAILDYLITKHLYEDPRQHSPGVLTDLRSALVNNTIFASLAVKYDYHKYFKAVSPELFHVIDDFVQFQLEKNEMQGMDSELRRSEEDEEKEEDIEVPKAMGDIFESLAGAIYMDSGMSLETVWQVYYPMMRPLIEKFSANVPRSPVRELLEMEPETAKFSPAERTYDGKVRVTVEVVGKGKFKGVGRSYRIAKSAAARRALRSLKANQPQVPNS

Compound | z-score
COc1ccc(OC)c(NC(=O)Cn2cc(C(=O)C3CC3)c3ccccc32)c1 | 0.03 (inactive)
Cc1oc2cc(Br)c(OC(=O)c3ccco3)cc2c1C(=O)OC(C)C | 1.65 (inactive)
CCN(CC)C(=O)c1c(NC(=O)c2cccs2)sc2c1CCCCC2 | -1.54 (inactive)
Nc1c(C(=O)c2ccc(Cl)cc2)sc2nc(-c3cccs3)cc(C(F)(F)F)c12 | 4.28 (active)
CCc1ccnc(NS(=O)(=O)c2ccc3c(c2)OCCO3)c1 | 0.59 (inactive)
CCOC(=O)CSc1nc2cc(Cl)ccc2s1 | 0.3 (inactive)
O=C(CN1C(=O)c2ccccc2S1(=O)=O)NC1CCCCC1 | 1.13 (inactive)
CC(C)(C)NC(=S)Nc1ccc(F)c(Cl)c1 | 16.8 (inactive)
O=C1NNC(c2ccccc2)=N/C1=C\c1ccc(Cl)cc1 | -3.16 (inactive)
CC1=C(C(=O)OCc2ccccc2)C(c2ccc(O)cc2)C2=C(CCCC2=O)N1 (stereo unspecified) | 0.01 (inactive)
O=C1COCC(=O)N1c1ccc2c(c1)OCO2 | 3.01 (active)
C=CCSc1nc(Nc2ccc(Cl)cc2)c2cnc(N3CCOCC3)nc2n1 | 0.68 (inactive)
CC1=NOC(=O)C1C(c1cccc(Br)c1)c1c(C)[nH]n(-c2ccccc2)c1=O (stereo unspecified) | -4.75 (inactive)
CSc1sc(C(=O)NNC(=S)Nc2ccccc2Cl)c2c1C(O)CCC2 (stereo unspecified) | 6.52 (active)
COc1ccc(-c2n[nH]c(=S)n2-c2ccc(Cl)cc2C)cc1 | -1.05 (inactive)
O=C(O)c1ccccc1/C=N/Nc1cc(Cl)ccc1Cl | 5.07 (active)
CCOc1nc(-c2ccc(C)cc2)ccc1-c1noc(C)n1 | 0.71 (inactive)
O=C(Oc1ccc(Cl)cc1Cl)c1ccc(Cl)cc1[N+](=O)[O-] | 4.36 (active)
c1ccc2c(-c3csc(-c4ccc5c(c4)OCCO5)n3)csc2c1 | -0.77 (inactive)
CCOC(=O)C1=C(C)Nc2nnnn2C1c1ccc(O)cc1 (stereo unspecified) | -2.24 (inactive)
Cc1cc(=O)[nH]c(SCc2cn3c(C)cc(C)nc3n2)n1 | 2.76 (inactive)
CN([C@H]1CCN2CCc3ccccc3C2C1)S(C)(=O)=O (stereo partly specified) | 3.92 (active)
O=C(Cn1nc(C(F)(F)F)c2c1CCCC2)Nc1ccc(Cl)cc1 | 1.11 (inactive)
O=C(O)C1CC(=O)N(Cc2ccccc2Cl)C1 (stereo unspecified) | -1.02 (inactive)
CCSCCOC(=O)C1=C(C)NC2=C(C(=O)CC(c3cccs3)C2)C1c1ccsc1 (stereo unspecified) | 1.85 (inactive)
O=C(OCCN1CCCCC1)C1COc2ccccc2O1 (stereo unspecified) | 3.41 (active)

Compound | z-score
Fc1ccc2onc(-c3cnn(-c4ccccc4)c3)c2c1 | 3.3 (active)
Cn1nc(Oc2nc(N3CCCCC3)nc(N3CCCCC3)n2)ccc1=O | 1.65 (inactive)
O=C1CCCC2=C1C(c1ccc([N+](=O)[O-])o1)Nc1ccc(C(=O)c3ccccc3)cc1N2 (stereo unspecified) | 4.19 (active)
COc1ccc(OCC(O)CN2CCC(C)CC2)cc1 (stereo unspecified) | -0.23 (inactive)
CSc1nnc(/N=C/c2ccccc2O)s1 | 0.16 (inactive)
Cc1[nH]nc2oc(=O)c([N+](=O)[O-])c(C)c12 | -1.74 (inactive)
O=C(CSc1ncnc2c1sc1nc(N3CCOCC3)c3c(c12)CCCC3)N1CCCCC1 | -0.18 (inactive)
COc1cccc(CNC2CS(=O)(=O)CC2O)c1 (stereo unspecified) | 0.5 (inactive)
OCC(O)Cn1c2ccccc2c2ccccc21 (stereo unspecified) | -0.45 (inactive)
O=C1CC(=O)CC(c2cccc(Cl)c2)C1 | -0.3 (inactive)
CC1=C(C(=O)Nc2ccccc2)C(c2cccs2)C(C#N)=C(SCC(=O)O)N1 (stereo unspecified) | 0.54 (inactive)
Cc1ccc(Sc2nc3ccc(Cl)cc3s2)cc1 | -1.81 (inactive)
CC(C)Cn1c(C2CC(=O)N(c3ccccc3)C2)nc2ccccc21 (stereo unspecified) | 5.98 (active)
Cc1ccc2nc(-c3ccc(NS(=O)(=O)c4ccc(Cl)s4)cc3)sc2c1 | 4.31 (active)
COC(=O)c1cc(NC(=O)NC(=O)c2c(Cl)cccc2Cl)ccc1S(=O)(=O)Cc1ccc(Cl)cc1 | 1.45 (inactive)
Fc1ccc(Nc2nnns2)cc1 | 2.65 (inactive)
CCN1C(=O)C2(/C(=C(/O)c3ccc(C)c(F)c3)C(=O)C(=O)N2CCCOC)c2ccccc21 (stereo unspecified) | -0.56 (inactive)
NNC(=O)Cn1nnc(-c2cccc(Cl)c2Cl)n1 | 7.9 (inactive)
CCOCCOC(=O)C1=C(C)NC2=C(C(=O)CC(c3cccs3)C2)C1c1ccc(OC(C)=O)cc1 (stereo unspecified) | 0.06 (inactive)
CSc1sc(C(=O)Nc2ccc(Cl)cc2)c2c1S(=O)(=O)N(C)c1ccccc1-2 | -0.3 (inactive)
CC1=C(C(=O)OCC2CCCO2)C(c2ccc(-c3ccccc3)cc2)C2=C(CCCC2=O)N1 (stereo unspecified) | 1.9 (inactive)
O=C(CC1(O)C(=O)Nc2ccccc21)c1ccc(F)cc1 (stereo unspecified) | -0.42 (inactive)
Cc1nc2cc(CO)ccc2n1-c1ccccc1 | -1.15 (inactive)
CCOCc1ccc2oc(C(=O)OCCN(CC)CC)cc2c1 | 0.17 (inactive)
S=c1nn[nH]n1-c1ccc(Cl)cc1Cl | -0.38 (inactive)
